PubChem BioAssay (NCATS)
Results filed as inconclusive are left out. A number with no mark means an inactive call. Calls come from the whole dose curve; as a rule, active = well fitted curve in the direction sought with a large enough effect; inconclusive = small, poorly fitted or top-dose-only effect, or another doubt; inactive = no such curve, though single readings can be large or run the other way.

Each compound was assayed against Glucagon-like peptide 1 receptor (Homo sapiens) (UniProt P43220) (assay: qHTS of GLP-1 Receptor Agonists: LOPAC Validation (AID 624148;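 note: 0% is about no effect; higher luminescence signal means agonism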)). Settings: GLP-1R agonist cell assay; series mostly up to 46.1 µM; activation: at the top concentration.
Sequence of Glucagon-like peptide 1 receptor (Homo sapiens) (P43220 whole entry, looked up): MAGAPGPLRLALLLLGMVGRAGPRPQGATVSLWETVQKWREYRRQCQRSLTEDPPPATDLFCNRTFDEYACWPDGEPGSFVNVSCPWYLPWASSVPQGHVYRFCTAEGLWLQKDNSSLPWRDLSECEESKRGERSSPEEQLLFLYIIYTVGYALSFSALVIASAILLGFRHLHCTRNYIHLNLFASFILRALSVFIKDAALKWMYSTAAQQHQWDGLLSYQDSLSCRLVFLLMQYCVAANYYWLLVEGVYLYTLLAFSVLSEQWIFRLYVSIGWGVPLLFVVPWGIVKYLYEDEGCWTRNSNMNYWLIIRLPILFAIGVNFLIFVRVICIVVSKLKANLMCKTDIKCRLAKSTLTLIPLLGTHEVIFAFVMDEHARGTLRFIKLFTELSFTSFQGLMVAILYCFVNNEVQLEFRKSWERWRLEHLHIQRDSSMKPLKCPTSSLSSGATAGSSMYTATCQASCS
Outline: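 HEK293 cells stably co-expressing a cAMP-responsive luciferase reporter and a hypersensitive GLP-1R were plated 12 h at 37 °C and exposed to compounds for 4-6 hr at 37 °C, 5% CO2. Luminescence was read 12 min after adding detection reagent.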
In the case of `Cc1ccc(O)c(N=Nc2ccccc2)n1`, the “activation” value is reported as -0.216%. For `CN1C2CCC1CC(OC(=O)C(O)c1ccccc1)C2` (stereo unspecified), the “activation” value was -1.34%. For `CC(=O)SCC[N+](C)(C)C`, the “activation” value was -1.38%. In the case of `COc1cc2nc(N3CCN(C(=O)OCc4ccccc4)C(C(=O)NC(C)(C)C)C3)nc(N)c2cc1OC` (stereo unspecified), the “activation” value is reported as 13.7%. `CC1(C)CCC=[N+]1[O-]` was tested, and the “activation” value was -1%. With `CO/S(=N\S(=O)(=O)c1ccc(Cl)cc1)c1ccc([N+](=O)[O-])cc1` (stereo unspecified) the “activation” value was -1.4%. For `O=P(O)(O)C(Cl)(Cl)P(=O)(O)O`, the “activation” value was -1.8%. With `CCCCCCCCc1ccc(-c2ccc(C(=O)O)cc2)cc1` the “activation” value was -1.59%. With `C#CCN1C(C)=C(C(=O)OC)C(c2cccc([N+](=O)[O-])c2)C(C(=O)OCC)=C1C` (stereo unspecified) the “activation” value was 4.99%. With `COc1cc(C(O)CO)ccc1OS(=O)(=O)O` (stereo unspecified) the “activation” value was 0.258%. For `CC(C)Cc1ccc([C@H](C)C(=O)O)cc1`, the “activation” value was -1.73%. In the case of `Cc1nc2sccn2c(=O)c1CCN1CCC(=C(c2ccccc2)c2ccc(F)cc2)CC1`, the “activation” value is reported as -1.8%. For `O=c1[nH]c2cc(Cl)c(Cl)cc2[nH]c1=O`, the “activation” value was 8.24%. `CC1CN(S(=O)(=O)c2cccc3cnccc23)CCN1` (stereo unspecified) was tested, and the “activation” value was -1.9%. `COc1ccc(NC(=O)/C=C/c2ccc(Cl)cc2)cc1` was tested, and the “activation” value was 1.4%. In the case of `C[C@@H](NC(=O)/C(C#N)=C/c1ccc(O)c(O)c1)c1ccccc1`, the “activation” value is reported as -1.43%. In the case of `CCCN(CC1CC1)c1nc(C)nc(Nc2c(Cl)cc(Cl)cc2Cl)c1Cl`, the “activation” value is reported as -1.87%. In the case of `Cc1cc(NC2CCCCC2)nc(-n2nc(C)cc2C)n1`, the “activation” value is reported as 5.59%. `NCCSSCCN` was tested, and the “activation” value was -1.62%. In the case of `CC(C)(C=O)Cc1cc(C(C)(C)C)c(O)c(C(C)(C)C)c1`, the “activation” value is reported as 0.664%. In the case of `CCc1c(C(=O)NCCc2ccc(N3CCCCC3)cc2)[nH]c2ccc(Cl)cc12`, the “activation” value is reported as -1.55%.
